# A selection: hits, their analogues and other compounds. The true share with any hit is near 10%.
# ALDH1A1 block = blocks purified human ALDH1A1 activity; P00352; Purified ALDH1A1, NADH fluorescence, propionaldehyde substrate; actives 7.3% (n = 220,000); Potency, µM (top dose mostly 75.3 µM), without a hit: top-dose activity, negative = inhibition, most hits filed as inhibitors;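 note: potency is the fitted concentration of half-maximal effect; plate controls were no enzyme wells and a reference inhibitor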
# PNC inhibitor = blocks assembly of the perinucleolar compartment; PC3M PTB-GFP, PNC prevalence imaging, 16 h; active compounds read low; activity change (PNC), negative = inhibition, % at 10 µM; actives 3.1% (n = 140,000); AID 2417;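 active = readout at or below -70, meaning at least 70% loss of cells showing the perinucleolar compartment, a nuclear body marking cancer cells; inconclusive = readout between -30 and a set limit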;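 note: plate controls were DMSO wells for no effect and camptothecin positive control wells for full effect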
#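 Read-out is percentage of cells bearing a perinucleolar compartment, from automated 20x imaging of fixed, Hoechst-stained PC3M PTB-GFP cells. Cells were seeded 4 h, then exposed 16 h to compound (23 nl of library stock) in duplicate plates.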
# Luc counter = blocks Kinase-Glo luciferase, a counter-screen artifact. actives 0.28% (n = 200,000). Potency, µM (highest dose often 38.3 µM), for inactives: top-dose activity change, negative = inhibition, most hits filed as inhibitors. AID 1379. Kinase-Glo luciferase, ATP luminescence, 8 min; active = well fitted inhibition curve with a large enough effect; inconclusive = small, poorly fitted or top-dose-only effect; note: potency is the fitted concentration of half-maximal effect; nearly all actives have a fitted effect of over 60% in size
#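 Luminescence was the read-out, taken after 8-minute incubation at ambient temperature. Luciferase turned over luciferin with 10 uM ATP in imidazole pH 7.2 buffer containing KCl, MgCl2, Tween 20 and BSA.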
# Lamin A splicing = modulators of lamin A splicing; HeLa LMNA splicing GFP/RFP minigene ratio, 48 h; actives 0.01% (n = 200,000); AID 1487; Potency, µM (titrated, usually from 46.1 µM), inactives show at the top dose ratio change, negative = inhibition, most hits filed as inhibitors; active = well fitted inhibition curve with a large enough effect in the signal ratio, with a control signal flat, not every such curve was filed as active; inconclusive = small, poorly fitted or top-dose-only effect, or effect the other way, or a change in a side signal; the % refers to the signal ratio; note: potency is the fitted concentration of half-maximal effect
#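 Read-out is the ratio of GFP to DsRed2 object intensity, acquired by 488 nm laser-scanning cytometry on HeLa lamin A-EGFP minigene reporter cells. Compound incubation 48 hrs at 37 °C in Opti-MEM with 2% FBS; DMSO 0.5% final.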
# HPGD inh = blocks human HPGD enzyme activity | Potency, µM, without a hit: top-dose activity change, negative = inhibition, most hits filed as inhibitors | AID 894 | purified HPGD, NADH fluorescence kinetic, PGE2 substrate | actives 4.3% (n = 150,000) | P15428; note: potency is the fitted concentration of half-maximal effect
# Target sequence (P15428 whole entry, looked up): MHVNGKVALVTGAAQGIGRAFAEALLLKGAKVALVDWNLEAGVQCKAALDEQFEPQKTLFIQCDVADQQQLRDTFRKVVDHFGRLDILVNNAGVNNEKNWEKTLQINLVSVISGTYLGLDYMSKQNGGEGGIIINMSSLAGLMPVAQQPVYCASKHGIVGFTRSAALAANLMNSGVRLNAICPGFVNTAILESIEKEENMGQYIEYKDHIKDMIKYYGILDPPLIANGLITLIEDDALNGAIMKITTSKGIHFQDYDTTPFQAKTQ
#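 20 nM HPGD preincubated 15 min at room temperature with compound in 50 mM Tris-HCl pH 8, 0.01% Tween 20. Started with 1 mM NAD+ and 30 uM prostaglandin E2; NADH fluorescence (360/450 nm) read 5 times over 30-s intervals, last minus first.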
# An asterisk follows results filed as active; ? = inconclusive; / = no result given; [ ] = remark or other dose. Unless noted, calls come from the whole dose curve; as a rule, active = well fitted inhibition curve with a large enough effect (not every such curve was filed as active); inconclusive = small, poorly fitted or top-dose-only effect, or another doubt; inactive = no such curve, though single readings can be large or run the other way. Unless noted, % is set by controls: 0 for no effect and ±100 for the full control effect.
SMILES,ALDH1A1 block,PNC inhibitor,Luc counter,Lamin A splicing,HPGD inh
CCOC(=O)C(=O)C1(C(=O)OCC)Oc2cc(OC)cc(OC)c2C(=O)C1c1ccccc1 (centres undefined),10µM*,/,-2%,-8%,-10%
COC(=O)c1sccc1NC(=O)CSc1ccccc1NS(=O)(=O)c1ccc(F)cc1,?,-24,5%,-15%,-13%
CC1CCc2onc(C(=O)N3CCN(c4ccccc4)CC3)c2C1 (centres undefined),/,/,/,-9%[46 µM],/
COc1ccc(C(=O)Nc2nnc(S(=O)(=O)N(CC(C)C)c3ccc(C)cc3)s2)cc1OC,/,/,/,-2%[46 µM],/
COC(=O)c1c(NC(C)=O)sc2c1CCCC2,25µM*,34,0%,2%,-23%
CCc1ccc(C(C)NC(=O)/C(C#N)=C\c2cn[nH]c2-c2ccccc2)cc1 (centres undefined),?,7,1%,?,-13%
Cc1sc(NC(=O)CSc2nnc(C(C)C)n2C)c(C#N)c1C,-10%,-86*,-3%,?,2%
CCn1c(N)c(C(=O)NCC2CCCO2)sc1=S (centres undefined),8.9µM*,-27,-7%,7%,6.3µM*
Cc1ccc(-c2noc(CN3CCN(c4ccccc4F)CC3)n2)cc1,11µM*,?,2%,-23%,-14%
O=C(N/N=C/c1cccc(O)c1)c1ccc(COc2ccccc2Br)cc1,-15%,-124*,-4%,?,?
CCCCOC(=O)Nc1cccc(C(C)=O)c1,-2%,?,-5%,?,28µM*
CCC1=C2CC[C@H]3C(=O)N(c4ccccc4)C(=O)[C@H]3[C@H]2[C@@]2(Cc3ccccc3)C(=NCCOC)OC(=O)N2C1=O,3%,/,-2%,/,-14%
CCn1c(C(=O)NCc2ccccn2)cc2sccc21,6%,0,-1%,-7%,18µM*
O=C(NC1CCCCCC1)c1cc2n(n1)C(C(F)(F)F)CC(c1ccco1)N2 (centres undefined),-9%,7,2%,-4%,-9%
CCOc1ccccc1CNS(=O)(=O)c1ccc2c(c1)oc(=O)n2C,-8%,-24,-1%,-7%,-11%
O=C(Nc1cccc(C(=O)OCc2cc(=O)n3nc(C4CC4)sc3n2)c1)c1ccc(F)cc1,/,/,/,10%[46 µM],/
CCCc1cnc2c(c1SCC(=O)N(C)c1ccccc1)c(=O)n(C)c(=O)n2C,/,/,/,1%[46 µM],/
COc1ccc(C(=O)/C=C(\N)C(F)(F)F)c(O)c1,8.9µM*,20,-2%,8%,-14%
COC(=O)N1CCC2(CC1)CCN(C(c1ccccc1)c1ccccc1)CC2,10%,/,1%,/,-1%
S=c1[nH]nc(-c2ccco2)n1/N=C/c1ccc(Cl)cc1,22µM*,?,1%,?,3.5µM*
COc1ccc(S(=O)(=O)NCCSc2ccc(C)cc2)cc1OC,5µM*,6,0%,?,-23%
Cc1ccc(N(C(=O)Nc2ccccc2)C2=NCC(C)S2)cc1 (centres undefined),-6%,23,-1%,1%,11µM*
CCCCn1c(Cc2ccccc2)n[nH]c1=S,14µM*,44,9%,-12%,?
CC(C)CCNC(=O)c1ccc2c(SCC(=O)O)c3c(nc2c1)CCCC3,?,3,3%,-4%,28µM*
CN1CCN(C(=O)c2ccc(C(C)(C)C)cc2)CC1,-8%,31,-1%,-4%,11µM*
SMILES,ALDH1A1 block,PNC inhibitor,Luc counter,Lamin A splicing,HPGD inh
CS(=O)(=O)N1CCC2(CC1)CN(C(c1ccccc1)c1ccccc1)C2,7%,/,0%,/,-11%
CCOC(=O)C1=C(C)NC(=S)NC1c1cccc(O)c1 (centres undefined),1.1µM*,/,-8%,/,?
O=C(CN1CCC(O)(c2ccc3c(c2)OCO3)CC1)OC1CCCCC1,3%,-84*,-3%,10%,6%
O=C1Nc2ccc(Br)cc2C1=Nc1ccc(-c2nnc3n2CCCCC3)cc1,-5%,?,-2%,7%,4µM*
COC(=O)c1ccc(C(NC(=O)OCc2ccccc2)/C(I)=C/[C@@H](C)C(=O)Nc2ccccc2)cc1 (some centres undefined),3%,/,-1%,/,-25%
O=C(Nc1ccccc1)N(Cc1cccs1)c1ccc(Cl)cc1,/,/,/,-4%[46 µM],/
CC1CCCC(NS(=O)(=O)c2ccc3c(c2)OCCO3)C1C (centres undefined),14µM*,11,0%,-15%,-13%
O=C(OCn1ncc(Br)c(Br)c1=O)c1ccc(F)cc1,0.089µM*,-10,-4%,?,22µM*
CC1CC2=C(NC(=S)NC2c2ccc(F)cc2)/C(=C/c2ccc(F)cc2)C1 (centres undefined),3.5µM*,75,0%,5%,-28%
Cc1cc(NC(=S)N(CCCN2CCOCC2)Cc2ccco2)ccc1Cl,-13%,-118*,-1%,?,-16%
COc1ccc(C2C3=C(CCCC3=O)Nc3nc(C(F)(F)F)nn32)c(OC)c1OC (centres undefined),-1%,-88*,-1%,1%,-12%
O=C(CSc1ccc(-c2ccccn2)nn1)c1ccc([N+](=O)[O-])cc1,1µM*,/,-2%,/,/
S=c1nc(-c2ccco2)[nH][nH]1,25µM*,16,5%,-4%,22µM*
CC1=CC(=O)CC(C)(C)C1(O)/C=C/C(C)=C\C(=O)O (centres undefined),5%,/,-1%,/,0%
O=C(NCc1cccs1)c1ccccc1F,-2%,23,-2%,8%,20µM*
c1ccc(-c2nnc(CSc3nncs3)o2)cc1,-8%,?,0%,10%,25µM*
O=C(NCc1ccc(-n2cccc2)cc1)c1cccc(F)c1,16µM*,/,-4%,6%[9.22 µM],/
COc1ccc(NC(=O)CSc2c(C)n[nH]c2C)cc1,16µM*,-14,-2%,-7%,-14%
O=C1/C(=C\c2ccco2)CCC/C1=C\c1ccco1,5.6µM*,57,-15%,-17%,-17%
COC(=O)[C@@]1(Cc2ccc(OC)cc2)[C@H]2c3cc(C(=O)N4CCCC4)n(CCc4c[nH]c5ccc(OC)cc45)c3C[C@H]2CN1C(=O)c1ccccc1,?,/,3%,/,-10%
CCCCC(=O)Nc1cccc(-c2nn3c(C)nnc3s2)c1,2%,44,1%,-13%,16µM*
COc1ccc(N/C=C/C(=O)C(C)(C)C)cc1,2%,/,4%,/,/
COc1ccc(OCc2nn3c(-c4cccc(OC)c4)nnc3s2)cc1,5%,-9,-2%,5%,?
Cn1nnnc1SCc1ccc(Cl)cc1,7%,/,2%,/,/
CCn1cc(C(=O)NCc2cccnc2)c2cc(OC)c(OC)cc2c1=O,25µM*,?,-1%,2%,-17%
COC(=O)CC1[C@@]2(C)C[C@]34OC5(C)OC6(C7CC(=O)OC(c8ccoc8)[C@]7(C)CCC6(O5)[C@]13C)C(OC(C)=O)[C@]4(OC(C)=O)C2OC(C)=O (some centres undefined),10%,/,1%,-5%,-2%

# Compound activity as filed in PubChem BioAssay.
